The record followed here is the supplement of paper PMC12282887.

The test system of the assay is E. coli BW25113 marRABp lux reporter. The assay can be described thus: promoter activity interaction Z-score (Lux/OD deviation from empty-vector control); higher = stronger promoter induction by the compound. On the procedure: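 E. coli BW25113 (wild type or ΔmarA/ΔsoxS/Δrob) carrying pTU175 luxCDABE promoter reporters was grown in LB in 384-well plates at 37°C with each of 94 compounds at 4 two-fold concentrations, in biological duplicates. Luminescence and OD600 were read every 30 min for 12 h and integrated as AUC over 8 h (0-8 h WT, 1-9 h mutants). Lux AUC was divided by OD AUC; the interaction score is the residual of a Huber robust fit of each promoter against the empty-vector control, then Z-transformed per promoter.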

± gives the standard deviation of the averaged measurements.

Regarding `C[C@@H]1O[C@@H]1P(=O)(O)O` [Fosfomycin], the “promoter activity interaction Z-score” value (0.011 µg/ml, genetic background: wild type) is 0.112 ± 0.27; the “promoter activity interaction Z-score” value (0.011 µg/ml, genetic background: ΔmarA) amounted to 0.0292 ± 0.18; the “promoter activity interaction Z-score” value (0.011 µg/ml, genetic background: Δrob) was -0.0327 ± 0.12; the “promoter activity interaction Z-score” value (0.011 µg/ml, genetic background: ΔsoxS) worked out at 0.00491 ± 0.17; the “promoter activity interaction Z-score” value (0.023 µg/ml, genetic background: wild type) turned out to be 0.0365 ± 0.015; the “promoter activity interaction Z-score” value (0.023 µg/ml, genetic background: ΔmarA) was determined as 0.0557 ± 0.48. Moreover, the “promoter activity interaction Z-score” value is -0.0686 ± 0.17 (0.023 µg/ml, genetic background: Δrob); -0.0756 ± 0.00091 (0.023 µg/ml, genetic background: ΔsoxS); -0.461 ± 0.53 (0.046 µg/ml, genetic background: wild type); -0.206 ± 0.0084 (0.046 µg/ml, genetic background: ΔmarA); -0.0852 ± 0.1 (0.046 µg/ml, genetic background: Δrob); 0.136 ± 0.17 (0.046 µg/ml, genetic background: ΔsoxS). Also, the “promoter activity interaction Z-score” value (0.091 µg/ml, genetic background: wild type) amounted to 1.62 ± 0.061; the “promoter activity interaction Z-score” value (0.091 µg/ml, genetic background: ΔmarA) is 1.31 ± 0.6; the “promoter activity interaction Z-score” value (0.091 µg/ml, genetic background: Δrob) was determined as 0.576 ± 0.054; the “promoter activity interaction Z-score” value (0.091 µg/ml, genetic background: ΔsoxS) is 1.75 ± 0.052.
In the case of `Oc1cc(O)c2c(c1)O[C@@H](c1ccc(O)c(O)c1)[C@H](O)C2` [Catechin], the “promoter activity interaction Z-score” value runs as follows: (18.1 µg/ml, genetic background: wild type) 0.176 ± 0.43; (18.1 µg/ml, genetic background: ΔmarA) -0.0258 ± 0.23; (18.1 µg/ml, genetic background: Δrob) 0.052 ± 0.11; (18.1 µg/ml, genetic background: ΔsoxS) -0.135 ± 0.017; (36.3 µg/ml, genetic background: wild type) -0.308 ± 0.32; (36.3 µg/ml, genetic background: ΔmarA) -0.311 ± 0.035. Besides, the “promoter activity interaction Z-score” value by setting is: (36.3 µg/ml, genetic background: Δrob) -0.0876 ± 0.28; (36.3 µg/ml, genetic background: ΔsoxS) -0.0441 ± 0.25; (72.6 µg/ml, genetic background: wild type) 0.00953 ± 0.33; (72.6 µg/ml, genetic background: ΔmarA) -0.104 ± 0.28; (72.6 µg/ml, genetic background: Δrob) -0.105 ± 0.045; (72.6 µg/ml, genetic background: ΔsoxS) -0.241 ± 0.033. The “promoter activity interaction Z-score” value is -0.286 ± 0.36 (145.1 µg/ml, genetic background: wild type); -0.359 ± 0.22 (145.1 µg/ml, genetic background: ΔmarA); -0.128 ± 0.36 (145.1 µg/ml, genetic background: Δrob); -0.183 ± 0.067 (145.1 µg/ml, genetic background: ΔsoxS).
In the case of `O=C(O)CN(CCN(CC(=O)O)CC(=O)O)CC(=O)O`, the “promoter activity interaction Z-score” value was -0.176 ± 0.11 (18.3 µg/ml, genetic background: wild type); -0.48 ± 0.29 (18.3 µg/ml, genetic background: ΔmarA); -0.224 ± 0.07 (18.3 µg/ml, genetic background: Δrob); -0.191 ± 0.04 (18.3 µg/ml, genetic background: ΔsoxS); -0.238 ± 0.25 (36.5 µg/ml, genetic background: wild type); -0.327 ± 0.086 (36.5 µg/ml, genetic background: ΔmarA). In addition, the “promoter activity interaction Z-score” value (36.5 µg/ml, genetic background: Δrob) was -0.221 ± 0.16; the “promoter activity interaction Z-score” value (36.5 µg/ml, genetic background: ΔsoxS) is -0.276 ± 0.012; the “promoter activity interaction Z-score” value (73.1 µg/ml, genetic background: wild type) was -0.3324 ± 0.002; the “promoter activity interaction Z-score” value (73.1 µg/ml, genetic background: ΔmarA) is -0.545 ± 0.11; the “promoter activity interaction Z-score” value (73.1 µg/ml, genetic background: Δrob) was -0.378 ± 0.066; the “promoter activity interaction Z-score” value (73.1 µg/ml, genetic background: ΔsoxS) was -0.175 ± 0.04. In addition, the “promoter activity interaction Z-score” value came to 0.543 ± 0.16 (146.1 µg/ml, genetic background: wild type); 1.07 ± 0.021 (146.1 µg/ml, genetic background: ΔmarA); 1.66 ± 0.58 (146.1 µg/ml, genetic background: Δrob).
